What all share (test): MAPPIT interaction score (arbitrary units); higher = stronger binary interaction signal, active = hit call of the paper
The target of one assay is CG3651. Particulars: MAPPIT configuration: N-N; pair source set: RRS.
The target in the next assay is CG43325. Particulars: MAPPIT configuration: N-C; pair source set: screen_4.
A further assay addresses caup. Particulars: MAPPIT configuration: N-N; pair source set: screen_1.
Another assay addresses CG42245. The note with it: MAPPIT configuration: N-N; pair source set: RRS.
The next assay addresses CG44837. The note with it: MAPPIT configuration: N-N; pair source set: Curagen_low_conf.
Another assay has as its target CG42512. The note with it: MAPPIT configuration: N-C; pair source set: RRS.
A further assay concerns the target Orco. Particulars: MAPPIT configuration: N-C; pair source set: Lit-BM-16.
A further assay has as its target CG3565. The note with it: MAPPIT configuration: N-N; pair source set: DPIM.
The next assay has as its target CG9588. Particulars: MAPPIT configuration: N-N; pair source set: Lit-BS-16.
The target of a further assay is Prosalpha2. Particulars: MAPPIT configuration: N-N; pair source set: Lit-BM-16.
Another assay addresses Rpn1. The note with it: MAPPIT configuration: N-N; pair source set: Lit-BM-16.
The next assay has as its target Rpt1. Particulars: MAPPIT configuration: N-C; pair source set: Lit-BM-16.
Another assay has as its target Rpt6. Particulars: MAPPIT configuration: N-C; pair source set: Lit-BM-16.
In another assay the target is CG4617. The note with it: MAPPIT configuration: N-N; pair source set: Curagen_high_conf.
A further assay addresses CG4325. Particulars: MAPPIT configuration: N-N; pair source set: DPIM.
For the next assay, the target named is CG4511. The note with it: MAPPIT configuration: N-C; pair source set: screen_3.
The next assay has as its target CG4360. The note with it: MAPPIT configuration: N-N; pair source set: Curagen_low_conf.
In the next assay the target is CG3792. The note with it: MAPPIT configuration: N-C; pair source set: screen_4.
The next assay has as its target Dpm3. The note with it: MAPPIT configuration: N-C; pair source set: screen_3.
The next assay deals with CG42831. Particulars: pair source set: RRS.
The next assay concerns the target CG42659. Particulars: MAPPIT configuration: N-C; pair source set: screen_4.
A further assay deals with Traf-like. Particulars: MAPPIT configuration: N-N; pair source set: Lit-BS-16.

MAPPIT interaction score data for 13 molecules are collected here from the supplement of paper PMC10105736.

Values without a mark were called inactive.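 Rule for the calls: active = MAPPIT score above the 99th percentile of random reference set scores in the same batch; inactive = at or below it.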
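Note: HEK293T cells with Epo stimulation, STAT-responsive firefly luciferase reporter, fold induction versus unstimulated cells divided by the larger fold induction of two negative controls lacking either bait or prey.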

B1: mex1 (protein)
chain: MCNALCECLKCPGKVVCCCCSCACKMLLSIVFSALLMVVVIGLIVYFTVFYHKDKNTDEVQKQVAQLTPIVKRSIRDYFNKEY
Consider B1, for which the MAPPIT interaction score with CG3651 was 0.00975.

B2: Mst84Db (protein)
chain: MCCGPLGFCGPCSPCGGPCGPCGPCGPCGSCCSPCGSCCAPCGPCGPCGPCCGGCGPCGPCGPCCGPCRPYCGC
Turning to B2, the MAPPIT interaction score with CG43325 is 1.12; with caup, 0.0255.

B3: Dhfr (protein)
chain: MLRFNLIVAVCENFGIGIRGDLPWRIKSELKYFSRTTKRTSDPTKQNAVVMGRKTYFGVPESKRPLPDRLNIVLSTTLQESDLPKGVLLCPNLETAMKILEEQNEVENIWIVGGSGVYEEAMASPRCHRLYITKIMQKFDCDTFFPAIPDSFREVAPDSDMPLGVQEENGIKFEYKILEKHS
B3: the MAPPIT interaction score with CG42245 is 0.497.

B4: RhoGAP92B (protein)
chain: MKRQFAKIKIAAENLSRSSKSDSKDSELEAIERQVDRYRDTIEKIVRKLPALSGGGGSGSGSSEEQDKRTKKNSHYKIAQALDESAKELPKDMPLQKVLANCGELEKTMAECIIESELETEAKVVRRLKNILDKEIQEISTLKRNVSRTLQEYTSLKRSHEAAIRLEEPAAKVNHIKSQQEECELKLEKERDAWAAQMLELIAKEDEIVSCIRDYVLNQRNYHERALQHVNASLARIQDTIQGTEKSRFGTSLKEHLTSTNREISYIVELCCCCLLEHGLEEEGLLRVGCASTKLRRMKHALEAQHVKTPLPLDYQDPHVIGSILKLYLRELPEPLLTYNLYKDFIRIAERHSEAERKTEIKAILTKLPKENYANLRYLTRFLSIVQQRSALNKMSSQNLAIVMSPNMLWPRIDKSSNAPADYIGQVNSSSAANIIVELLISQWDYFFIGEVEFYLTLQKQKLFVEGKSKSNSSNENLDRNDSEVMESPRYGTLRRQKANAPSPPTTNGNGIIMTTSQTSHRPHAKELFPQQTPEKQEKPAKPPLPNLPQFQSPAASQPTQTQLEPLPPPPVTPAKPVPMTRTQFFGLDNLPSPTADRKSTDSIGSFKLKPDVPQKPLLPKRPTVLGVGVPKADGKSDDEGGTTPTQATIDNGNGSVRFKTEHFLDKLRQENGETNGTREVSSTTKENNHNHDPPATAADQNQQQAQPQVTTPISPNSFQTPKRPTVPAPPPPTNWKSSD
Take B4: the MAPPIT interaction score with CG44837 was -0.0901.

B5: Orco (protein)
chain: MTTSMQPSKYTGLVADLMPNIRAMKYSGLFMHNFTGGSAFMKKVYSSVHLVFLLMQFTFILVNMALNAEEVNELSGNTITTLFFTHCITKFIYLAVNQKNFYRTLNIWNQVNTHPLFAESDARYHSIALAKMRKLFFLVMLTTVASATAWTTITFFGDSVKMVVDHETNSSIPVEIPRLPIKSFYPWNASHGMFYMISFAFQIYYVLFSMIHSNLCDVMFCSWLIFACEQLQHLKGIMKPLMELSASLDTYRPNSAALFRSLSANSKSELIHNEEKDPGTDMDMSGIYSSKADWGAQFRAPSTLQSFGGNGGGGNGLVNGANPNGLTKKQEMMVRSAIKYWVERHKHVVRLVAAIGDTYGAALLLHMLTSTIKLTLLAYQATKINGVNVYAFTVVGYLGYALAQVFHFCIFGNRLIEESSSVMEAAYSCHWYDGSEEAKTFVQIVCQQCQKAMSISGAKFFTVSLDLFASVLGAVVTYFMVLVQLK
Turning to B5, the MAPPIT interaction score with CG42512 was 0.963; with Orco, -0.077.

B6: Rpt2 (protein)
chain: MGQNQSAQGGAGEKKDDKDKKKKYEPPIPTRVGKKKRRAKGPDAAMKLPQVTPHTRCRLKLLKLERIKDYLMMEDEFIRNQERLKPQDEKNEEERSKVDDLRGTPMSVGNLEEIIDDNHAIVSTSVGSEHYVSILSFVDKDQLEPGCSVLLNHKVHAVVGVLSDDTDPMVTVMKLEKAPQETYADIGGLDTQIQEIKESVELPLTHPEYYEEMGIKPPKGVILYGPPGTGKTLLAKAVANQTSATFLRVVGSELIQKYLGDGPKLVRELFRVAEEHAPSIVFIDEIDAVGTKRYDSNSGGEREIQRTMLELLNQLDGFDSRGDVKVIMATNRIETLDPALIRPGRIDRKIEFPLPDEKTKRRIFTIHTSRMTLAEDVNLSELIMAKDDLSGADIKAICTEAGLMALRERRMKVTNEDFKKSKESVLYRKKEGTPEGLYL
For the molecule B6, the MAPPIT interaction score in the assay with CG3565 is 2.71 (active); in the assay with CG9588, 0.822; with Prosalpha2, 2.86 (active); with Rpn1 it was 6.22 (active); with Rpt1, 1.56; in the assay with Rpt6, 0.824.

B7: TfIIA-L (protein)
chain: MALCQTSVLKVYHAVIEDVITNVRDAFLDEGVDEQVLQEMKQVWRNKLLASKAVELSPDSGDGSHPPPIVANNPKSHKAANAKAKKAAAATAVTSHQHIGGNSSMSSLVGLKSSAGMAAGSGIRNGLVPIKQEVNSQNPPPLHPTSAASMMQKQQQAASSGQGSIPIVATLDPNRIMPVNITLPSPAGSASSESRVLTIQVPASALQENQLTQILTAHLISSIMSLPTTLASSVLQQHVNAALSSANHQKTLAAAKQLDGALDSSDEDESEESDDNIDNDDDDDLDKDDDEDAEHEDAAEEEPLNSEDDVTDEDSAEMFDTDNVIVCQYDKITRSRNKWKFYLKDGIMNMRGKDYVFQKSNGDAEW
In the case of B7, the MAPPIT interaction score in the assay with CG4617 is -0.0193.

B8: mfrn (protein)
chain: MNIDDYESLPTTSVGVNMTAGAIAGVLEHVVMYPLDSVKTRMQSLSPPTKNMNIVSTLRTMITREGLLRPIRGASAVVLGAGPAHSLYFAAYEMTKELTAKFTSVRNLNYVISGAVATLIHDAISSPTDVIKQRMQMYNSPYTSVVSCVRDIYKREGFKAFYRAYGTQLVMNLPYQTIHFTTYEFFQNKMNLERKYNPPVHMAAGAAAGACAAAVTTPLDVIKTLLNTQETGLTRGMIEASRKIYHMAGPLGFFRGTTARVLYSMPATAICWSTYEFFKFYLCGLDADQYKSSITGSSEPRKADYVLPRTTDEEQIDQEREAAKEKDTTATLHSAPTSVNASGAIKTVCELSTRPAGPTINLHTRHTDVKSPYERGFST
In the case of B8, the MAPPIT interaction score with CG4325 was -0.276.

B9: Pka-R1 (protein)
chain: MSYMMAKTLEEQSLRECEHYIQTHGIQRVLKDCIVQLCVCRPENPVQFLRQYFQKLEREQVKLDASRQVISPDDCEDLSPMPQTAAPPVRRRGGISAEPVTEEDATNYVKKVVPKDYKTMNALSKAIAKNVLFAHLDESERSDIFDAMFPVNHIAGENIIQQGDEGDNFYVIDVGEVDVFVNSELVTTISEGGSFGELALIYGTPRAATVRAKTDVKLWGIDRDSYRRILMGSTIRKRKMYEEFLSRVSILESLDKWERLTVADSLETCSFDDGETIVKQGAAGDDFYIILEGCAVVLQQRSEGEDPAEVGRLGSSDYFGEIALLLDRPRAATVVARGPLKCVKLDRARFERVLGPCADILKRNITQYNSFVSLSV
As for B9, in the assay with CG4511, the MAPPIT interaction score is 5.21 (active).

B10: Paris (protein)
chain: MAEICRVCMDISGKLVNIFDARRRTRVSIAEMIAQCTGFEVKRGDLFSEMICPQCYEDVKSAYGIRQTCEESHQFYCRVRDEGIEDALCALLEEEDWEISEDEDARIDSASAADDDGKSDSKKVAFECRECHKKYQRKGTFLRHMRTHMDGQSFPCPYCKRNFRLRVTLKAHMKTHNAAKPYECSHCAKTFAQQSTLQSHERTHTGERPFKCSQCSKTFIKSSDLRRHIRTHGSERPFKCSKCTKTFTRKFHLDNHFRSHTGERPFKCSHCPKAFAMKQHLKQHSRLHLPDRPFRCSHCPKTFRLSSTLKEHKLVHNAERTFKCPHCASFYKQRKTLARHILEIHK
Consider B10, for which, in the assay with CG4360, the MAPPIT interaction score was 0.0302.

B11: Syngr (protein)
chain: MDMLNQILSINNGGAYGGGKAGGAFDPLTFAMKPQVVIRALCWLFSVVVFGCISSEGWTEKDGKEYCLYNGDGMACKYGNMVGVFGFLASMGFMGGEFLFERMSSVKSRKRYVMADMGFSALWTFMYFVAFLYLWSQWSSSAPPPLGIGAGSMKTAIWFCLFSIVSWALCALMAYKRFLIGAGDEFTSAFETDPANVVHQQAYGYSMDNDNDQYSASPFGQPQQGGMEQQQSGMEYQQPTY
Regarding B11, the MAPPIT interaction score with CG3792 is -0.645; with Dpm3, -1.36.

B12: dan (protein)
chain: MNIRMGTKGKRPLRSLTPRDKIHAIQRIHDGESKASVARDIGVPESTLRGWCKNEDKLRFMSRQSATDNLCADALGDKMDGGGGGGGGAGGGGLLGPPEKRQRLDGALPLNFSNKLKFDELAFKRSPLNGLDYSTNKNLADLGYNGLPVDYAAFNGGVKAKVFGADINRPAADPSLNAISPLSSLTHLSGLTGISQSPLAISFNELTTNLNLLAQLNPGLAAMSGLNSFPAGAGNLRTPKPSGQTPLQVQSPRSDSGDRSAQGLSVKNWAKQKPGEGQGSLNLSIKNEGKGGDIKSPSPSIAPSQMGGPMTLSNLAEDPLLYWLKSQQTMLGLNPLYPPTIPMGVTSPPIRSSTPQHMSQLAQTPPIPSAPLTPSSTPSGSLDEKNAAWYNWCKAFGASLHTLNPNAATLAALQANQLQQQVATTAAEGGSMGDPSNILYSHLTKETETPSVRSLSSNEQNPEADEATETDLDGEVEPEASGKPEDLSAAGKVMTPSQSPIAHSSGSRSPEPKAKTKTPETTNSTSECKKILDNMLFKMGGMEATGPLMPEQGSSESEGSFQDTSNPHTNNNDVSASNNNNNNNSNKTDEEEKAKYLDCTADEDIEAIRHGEKFLQWLENCSNPRVTAVQLMQLRFLIAAIKSGNETPMIEKSALPEDSEEHAAEEEGSGRGKSRRRK
For the molecule B12, the MAPPIT interaction score was 0.788 in the assay with CG42831 (MAPPIT configuration: N-C) and 0.273 with CG42831 (MAPPIT configuration: N-N).

B13: esg (protein)
chain: MHTVEDMLVEKNYSKCPLKKRPVNYQFEAPQNHSNTPNEPQDLCVKKMEILEENPSEELINVSDCCEDEGVDVDHTDDEHIEEEDEDVDVDVDSDPNQTQAAALAAAAAVAAAAAASVVVPTPTYPKYPWNNFHMSPYTAEFYRTINQQGHQILPLRGDLIAPSSPSDSLGSLSPPPHHYLHGRASSVSPPMRSEIIHRPIGVRQHRFLPYPQMPGYPSLGGYTHTHHHHAPISPAYSENSYYSMRSMTPESSCSSSLPEDLSLKHKNLNLNLNTSQPGEQAAAKTGDMSPETMPNASAKKDKNQPPRYQCPDCQKSYSTFSGLTKHQQFHCPAAEGNQVKKSFSCKDCDKTYVSLGALKMHIRTHTLPCKCNLCGKAFSRPWLLQGHIRTHTGEKPFSCQHCHRAFADRSNLRAHLQTHSDIKKYSCTSCSKTFSRMSLLTKHSEGGCPGGSAGSSSSSELNYAGYAEP
On to B13, for which the MAPPIT interaction score with CG42659 is 0.721; with Traf-like, 0.713.
